HT1080 IDH1KD tx: toxicity to HT-1080 IDH1 knockdown cells (counter line); HT-1080 IDH1 knockdown viability, ATP luminescence, 48 h; Potency, µM (titrated, usually from 46.1 µM), for inactives: at the top dose activity, negative = toxicity, hits mostly cytotoxic; hit rate 2% among 360,000; AID 686971;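 note: 0% = DMSO wells and -100% = cell-free medium wells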
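Assay cells: HT-1080 with IDH1 knockdown, 750 per well, RPMI/5% FBS. Exposure: 48 h at 37 °C following 2 h pre-incubation. Read: CellTiter-Glo luminescence; fitted concentration-response, curve class assigned.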
HT1080-NT tox: kills 2HG-producing HT-1080-NT fibrosarcoma cells. HT-1080-NT fibrosarcoma viability, CellTiter-Glo ATP luminescence, 48 h. Potency, µM (series often up to 46.1 µM), without a hit: at the highest dose activity, negative = less viability, actives largely listed as cytotoxic. hit rate 1.6% among 360,000. AID 686970;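 note: NT is the 2HG producing partner of a matched IDH1 knockdown line; 0% = DMSO-treated cells and -100% = media-only wells without cells; nearly all actives have a fitted effect of over 55% in size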
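A 48-hour cytotoxicity screen used HT-1080-NT cells plated 2 hours before compound delivery. ATP-based CellTiter-Glo luminescence measured viability, normalized to DMSO and no-cell controls.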
KB-V1 MDR tox: KB-V1 MDR subline cytotoxicity | KB-V1 MDR cells viability, CellTiter-Glo, 72 h | Potency, µM (doses to about 46.1 µM), actives largely listed as cytotoxic | hit rate 3.4% among 400,000; note: % is set by controls: 0 for no effect and ±100 for the full control effect; nearly all actives have a fitted effect of over 60% in size
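Cytotoxicity toward P-gp-expressing KB-V1 cells was determined as loss of CellTiter-Glo luminescence after 72 h at 37 degrees C. Compounds were tested in quantitative HTS format across a concentration range, with curves fitted to normalized data.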
HepG2 tox: HepG2 cytotoxicity, counter-screen for TGF-b inhibitors; HepG2 CAGA-GFP viability, ATP luminescence, 18 h; Potency, µM (top dose mostly 46.1 µM), inactives show at the top dose activity change, negative = cytotoxicity, actives largely listed as cytotoxic; hit rate 0.76% among 410,000; AID 588856
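CellTiter-Glo luminescence gave cytotoxicity after 18 hours at 37 degrees C. The cells were HepG2 CAGA-GFP in 1% FBS DMEM, stimulated with 500 pg/mL TGF-beta after compound addition. %Activity was normalised to no-cell wells (complete cell-killing) and DMSO (no toxicity), and curves were fitted and classified.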
KB-3-1 tox: kills parental KB-3-1 adenocarcinoma cells; Potency, µM (titrated, usually from 46.1 µM), usual class: cytotoxic; KB-3-1 viability, CellTiter-Glo ATP luminescence, 72 h; AID 1347075; hit rate 1.4% among 400,000; note: % is set by controls: 0 for no effect and ±100 for the full control effect; nearly all actives have a fitted effect of over 60% in size
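Screening of KB-3-1 cells (DMEM, 10% FBS, phenol-red free) ran from lowest to highest compound concentration; after 72 h at 37 °C viability was read luminescently and curves fitted.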
TGFb inhibitor: blocks TGF-b signaling; HepG2 CAGA-GFP TGF-b/SMAD3 reporter, GFP fluorescence, 18 h; TGF-beta stimulated, 500 pg/mL final; Potency, µM (top dose mostly 46.1 µM), inactives show at the highest dose activity, negative = inhibition, usual class: inhibitors; hit rate 1.2% among 410,000; AID 588855; note: % is set by controls: 0 for no effect and ±100 for the full control effect; nearly all actives have a fitted effect of over 65% in size
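HEPG2 CAGA-GFP reporter cells (1000/well, DMEM with 1% FBS) received compounds, then recombinant TGF-beta at 500 pg/mL final for 18 hours at 37 degrees C. Per-cell GFP summed per well was normalised to unstimulated and stimulated DMSO controls before curve fitting.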
The depositor's hits bear a star; i = inactive; ? = inconclusive; . = no result given. Shown are actives, neighbours in structure and some others; about 6.6% of the full set was active somewhere. Calls come from the whole dose curve; as a rule, active = well fitted curve in the direction sought with a large enough effect; inconclusive = small, poorly fitted or top-dose-only effect, or another doubt; inactive = no such curve, though single readings can be large; an effect the other way counts as inactive or inconclusive. Potency is the fitted concentration of half-maximal effect.

SMILES	HT1080 IDH1KD tx	HT1080-NT tox	KB-V1 MDR tox	HepG2 tox	KB-3-1 tox	TGFb inhibitor
COc1ccc(O)c(C=Nc2cc(NC(C)=O)c(Cl)cc2Cl)c1	2%	5%	i	-13%	i	-2%
Cc1ccc(NC(=S)NNC(=S)Nc2ccc(C)cc2)cc1	8%	13%	?	-5%	3.7µM*	?
COc1cccc(CNC(=O)C2CCCN(S(=O)(=O)N(C)c3ccc(F)cc3)C2)c1OC (configuration not stated)	.	.	?	-34%	?	?
CC(C)(C)c1ccc(-c2nc(C#N)c(NCCCn3ccnc3)o2)cc1	23µM*	21µM*	?	-104%	i	?
CCN(CC)C(=O)CSc1nc(N)c(C#N)c(-c2cccs2)c1C#N	?	?	?	3%	i	24%
Cc1ccc(NC2=C(c3ccc(C(F)(F)F)cc3)C(=O)c3ccccc32)cc1C	.	.	i	13µM*	i	0%
O=c1c2ccccc2nc(SCc2cccc(F)c2)n1Cc1ccco1	-27%	-23%	7.3µM*	-15%	?	?
Cc1nnsc1C(=O)Oc1ccc(C(C)C)cc1	.	.	i	8%	i	3%
O=C(NCCc1nc2ccccc2n1CCCOc1ccccc1)C1CCCCC1	.	.	i	-9%	i	?
CCC1CN(C(=O)Nc2cccc3c2CCCC3)c2cc(C)ccc2O1 (configuration not stated)	.	.	.	-17%	.	?
COc1ccc(NC(=O)CN(C)CC(=O)NC(=O)NC2CCCCC2)cc1	-5%	3%	i	-1%	i	-15%
O=C(N/N=C/c1ccc([N+](=O)[O-])cc1)c1cccc2cc[nH]c12	-4%	-1%	i	-5%	i	-4%
CC(C)CNC(=O)c1cccc(NC(=O)Cc2ccc(Cl)cc2)c1	-9%	2%	5.8µM*	-23%	?	-12%
CCCc1cc(=O)n2[nH]c(NCc3ccccc3OC)nc2n1	.	.	?	5%	i	-2%
CCOC(=O)c1c(-c2cccs2)csc1NC(=O)CSc1ncn[nH]1	?	-2%	21µM*	-2%	i	22%
CN(C)CCN1C(=O)C(=O)/C(=C(/O)c2ccc(S(=O)(=O)N3CCOCC3)cc2)C1c1ccc(F)cc1 (configuration not stated)	9%	8%	.	13µM*	.	-4%
Cn1c(SCC(=O)N2CCc3ccccc3C2)nnc1-c1ccncc1	0%	1%	i	-1%	i	-15%
Cc1ccc(Cn2c(CCCNC(=O)c3ccco3)nc3ccccc32)cc1	.	.	i	-35%	i	-12%
Cc1nnc(N/N=C/c2cc([N+](=O)[O-])c(N3CCC(C)CC3)cc2N2CCC(C)CC2)n1N	-18%	-5%	23µM*	-96%	i	-13%
COc1ccc(-c2c3c(cc(C)[n+]2[O-])oc2ccc(OC)cc23)cc1	-9%	-7%	10µM*	-12%	?	-17%
O=C(CSc1nnc(CNc2ccccc2)o1)N1CCCc2ccccc21	7%	-3%	13µM*	-4%	i	-1%
COc1ccc2oc(-c3ccc(C)c(NC(=O)COc4cc(C)cc(C)c4)c3)nc2c1	.	.	i	-6%	i	-2%
CCOc1ccc2nc(C)cc(Nc3ccc4c(c3)OCCO4)c2c1	?	?	?	-81%	?	22µM*
CCCCCCSc1ccc([C@@H]2[C@@H]3C(=O)N(C)C(=O)[C@@H]3[C@]3(C(=O)OC)CCCCN23)cc1OC	?	29µM*	?	-27%	i	?
Cc1cc2cc(C(c3nnnn3Cc3ccccc3)N3CCc4ccccc43)c(=O)[nH]c2cc1C (configuration not stated)	-29%	-29%	8.2µM*	-11%	i	?

Screening results deposited in PubChem BioAssay by National Center for Advancing Translational Sciences (NCATS).
